Measured values: paper PMC5540273 (PLoS ONE, 2017)

Key:
Conditions in all cases: concentration: 1 μM, replicates: in singlicate; n = 1
SGK3 = test system: SGK3
SGK = test system: SGK
SIK2 = test system: SIK2
SIK = test system: SIK
SLK = test system: SLK
SNARK = test system: T1, SNARK
T1 construct: gene NUAK2

SNRK = test system: SNRK
SRC = test system: SRC
SRMS = test system: SRMS
SRPK1 = test system: SRPK1
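Also: KINOMEscan kinase panel screen.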

Compound | %Inh (SGK3) | %Inh (SGK) | %Inh (SIK2) | %Inh (SIK) | %Inh (SLK) | %Inh (SNARK) | %Inh (SNRK) | %Inh (SRC) | %Inh (SRMS) | %Inh (SRPK1)
COc1ccc(CSc2nnc(-c3ccc4c(c3)CCO4)o2)cc1 | 0% | 0% | 0% | 0% | 0% | 0% | 0% | 0% | 0% | 0%
Cc1c(Cn2c3ccccc3n3c(=O)cc(N4CCOCC4)nc23)cccc1C(F)(F)F [GSK2306394] | 0% | 15% | 0% | 0% | 5% | 0% | 0% | 1% | 0% | 41%
Fc1ccc(-c2nc3n(c2-c2ccncc2)CCS3)cc1 [GI98581] | 0% | 0% | 0% | 17% | 25% | 0% | 0% | 9% | 0% | 23%
COC(=O)C(NC(=O)NC1CCN(c2ccnc(Nc3ccc(F)cc3)n2)C1)c1ccccc1 (stereo not drawn) [GSK1379712] | 2% | 2% | 3% | 0% | 4% | 5% | 0% | 0% | 0% | 0%
CC(=O)c1cccc(NC(=O)NC2CCN(c3ccnc(Nc4ccc(F)cc4)n3)C2)c1 (stereo not drawn) [GSK1379710] | 5% | 18% | 9% | 0% | 2% | 19% | 7% | 0% | 8% | 21%
COc1ccc(CSc2nnc(-c3ccc4nccn4c3)o2)cc1C(F)(F)F | 61% | 8% | 29% | 13% | 14% | 77% | 5% | 7% | 3% | 20%
CCn1c(-c2ccccc2)nc2cnccc21 [SB-733416] | 0% | 9% | 5% | 3% | 28% | 0% | 0% | 0% | 0% | 11%
CC(=O)c1c(C)c2cnc(Nc3ccc(N4CCNCC4)cn3)nc2n(C2CCCC2)c1=O | 5% | 0% | 10% | 0% | 0% | 0% | 8% | 0% | 0% | 32%
Cc1cccc2c(-c3ccncn3)c(-c3ccc(F)cc3)nn12 [GW515532] | 2% | 12% | 39% | 0% | 13% | 0% | 0% | 0% | 0% | 33%
O=C(Nc1n[nH]c2nc(-c3cccs3)c(Br)cc12)C1CC1 [SB-735297] | 15% | 26% | 0% | 0% | 7% | 10% | 0% | 0% | 5% | 22%
COc1ccc(Nc2nccc(N3CCC(NC(=O)c4cc5ccccc5s4)C3)n2)cc1 (stereo not drawn) [GSK1379738] | 7% | 0% | 0% | 0% | 4% | 6% | 0% | 0% | 0% | 17%
COc1ccc(-c2coc3ccc(-c4nnc(C)o4)cc23)cc1 | 0% | 0% | 3% | 0% | 5% | 0% | 0% | 20% | 0% | 9%
FC(F)(F)c1ccccc1-c1cc(-c2c[nH]nc2-c2ccccn2)ccn1 [GW679396] | 1% | 0% | 0% | 0% | 15% | 0% | 0% | 0% | 0% | 3%
CS(=O)(=O)CCNCc1nc(-c2ccc3ncnc(Nc4ccc5c(cnn5Cc5ccccc5)c4)c3c2)cs1.Cl.Cl [GW569716] | 0% | 3% | 0% | 0% | 0% | 0% | 0% | 0% | 0% | 14%
Cc1ccc(NC(=O)Nc2ccc(Cl)c(C(F)(F)F)c2)cc1-c1ccc(C(=O)Nc2ccncc2)cc1 [GSK1398470] | 4% | 0% | 26% | 41% | 21% | 4% | 56% | 21% | 0% | 30%
